TrxR1 inh – blocks rat thioredoxin reductase 1. recombinant rTrxR1, NADPH fluorescence consumption, selenite substrate. AID 588453. Potency, µM (titrated, usually from 114 µM), usual class: inhibitors. 1% of 390,000 active; further: nearly all actives have a fitted effect of over 65% in size
Target sequence (O89049 whole entry, looked up): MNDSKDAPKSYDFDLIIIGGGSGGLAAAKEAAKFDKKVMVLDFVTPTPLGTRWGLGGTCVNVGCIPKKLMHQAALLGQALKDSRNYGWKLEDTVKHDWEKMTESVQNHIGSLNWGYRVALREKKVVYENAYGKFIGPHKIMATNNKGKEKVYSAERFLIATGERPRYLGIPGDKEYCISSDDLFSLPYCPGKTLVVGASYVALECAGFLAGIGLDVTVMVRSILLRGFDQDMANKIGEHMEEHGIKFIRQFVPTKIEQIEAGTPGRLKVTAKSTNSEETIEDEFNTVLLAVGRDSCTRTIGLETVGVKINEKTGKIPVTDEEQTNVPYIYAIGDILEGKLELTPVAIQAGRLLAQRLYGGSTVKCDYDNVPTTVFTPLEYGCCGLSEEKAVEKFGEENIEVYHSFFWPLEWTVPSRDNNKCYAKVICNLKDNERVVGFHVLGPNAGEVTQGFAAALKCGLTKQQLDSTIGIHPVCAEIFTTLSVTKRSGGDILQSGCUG
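Rat TrxR1 (90 nM in the dispensed reagent) was pre-reduced with 400 uM NADPH for 5 min at room temperature, then incubated with compound for 15 min. After 400 uM selenite was added, NADPH fluorescence (Ex 340/Em 450 nm) was followed for 8 min.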
Glioma ERSR ind – ER stress response induction in glioma | U87-MG GRP78 promoter luciferase reporter, 16 h | Potency, µM, hits mostly activators | 0.02% of 420,000 active; further: series mostly up to about 76 µM; nearly all actives have a fitted effect of over 35% in size
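ERSR induction read as luciferase luminescence (Bright-Glo, 10 min at room temperature) in stably transfected human U87-MG glioma cells exposed to compounds for 16 h, using GRP78 as sensor.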
TrxR1 substrate – rat thioredoxin reductase 1 substrate activity; O89049; purified TrxR1 substrate turnover, NADPH consumption readout; Potency, µM (highest dose often 114 µM); 0.01% of 390,000 active; further: nearly all actives have a fitted effect of over 50% in size
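Rat TrxR1, dispensed at 90 nM, was prereduced with 400 uM NADPH (final) for 5 min at ~22 deg C, then incubated with compound 15 min before 400 uM selenite. A first-read NADPH fluorescence drop versus no-compound background flagged substrates.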
Anesthetic bind – binds horse apoferritin like a general anesthetic. P02791. apoferritin/1-aminoanthracene competitive binding, fluorescence. Potency, µM (series often up to 77.5 µM), hits mostly inhibitors. 0.074% of 350,000 active. AID 485281; further: nearly all actives have a fitted effect of over 20% in size
Target sequence (P02791 2-175 limits assumed): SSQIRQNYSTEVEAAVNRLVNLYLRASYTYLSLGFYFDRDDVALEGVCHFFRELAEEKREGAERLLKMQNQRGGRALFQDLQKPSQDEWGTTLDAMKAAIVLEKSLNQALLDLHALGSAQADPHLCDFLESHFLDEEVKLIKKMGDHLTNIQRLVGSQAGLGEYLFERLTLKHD
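In PBS, apoferritin at 10 uM is loaded with 1-AMA from a 50% saturated solution. After 10 min of compound exposure at ambient temperature, reduced 535 nm fluorescence indicates probe displacement.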
ALOX12 inh – ALOX12 (human) lipoxygenase inhibition; P18054; purified 12hLO, xylenol orange hydroperoxide absorbance; Potency, µM (top dose mostly 108 µM), actives largely listed as inhibitors; 1.1% of 580,000 active; AID 1671190
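Purified human 12hLO (150 nM final) in 25 mM Hepes, 0.01% Triton X-100, pH 7.0 was preincubated 15 min at room temperature with compound. Then 40 uM arachidonic acid was added, 30 min. Hydroperoxide was read by Fe-XO absorbance ratio 573/405 nm.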
IDH1 R132H inh – blocks human mutant IDH1 R132H enzyme; O75874; IDH1-R132H enzyme, NADPH consumption, diaphorase/resazurin fluorescence; Potency, µM (doses to about 76.6 µM), hits mostly inhibitors; 0.093% of 390,000 active; further: nearly all actives have a fitted effect of over 65% in size
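IDH1-R132H (0.5 ug/mL) preincubated 30 min with compound, then NADPH (0.016 mM) and alpha-KG (2 mM) added; 80 min at RT, pH 7.5. Remaining NADPH coupled via diaphorase/resazurin to fluorescence (540/590 nm); concentration-response curves normalized to no-enzyme control.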
Each line names hits and unclear results; the compound was inactive in the other large screens; ! = not confirmed by another sample. The list is not random: actives were taken first. Their share in the collection is about 1.7%. The call rests on the fitted dose curve; in most records, active means well fitted curve in the direction sought with a large enough effect; inconclusive means small, poorly fitted or top-dose-only effect, or another doubt; inactive means no such curve, though single readings can be large; an effect the other way counts as inactive or inconclusive.

CCC(=O)N(C1=C(NC)C(=O)c2ccccc2C1=O)C(C)C	none
CC(C)C(=O)Nc1ccc(C2(C(=O)NCc3ccc(F)c(Cl)c3)CCC2)cc1	none (no result: TrxR1 inh, Glioma ERSR ind, TrxR1 substrate, Anesthetic bind, IDH1 R132H inh)
CN1CCC(N(C)C(=O)CCn2ccc3ccccc32)CC1	none (no result: TrxR1 inh, Glioma ERSR ind, TrxR1 substrate, Anesthetic bind, IDH1 R132H inh)
COCCN(Cc1ccco1)C(=O)c1nn(Cc2ccccc2)c(=O)c2ccccc12	none (no result: TrxR1 inh, Glioma ERSR ind, TrxR1 substrate, Anesthetic bind, IDH1 R132H inh)
CC(=O)c1sc(N/N=C/c2cccc(O)c2)nc1C	none
CCC(c1nc(-c2ccc(C)nn2)no1)n1cccn1 (centres undefined)	none (no result: TrxR1 inh, Glioma ERSR ind, TrxR1 substrate, Anesthetic bind, IDH1 R132H inh)
O=S(=O)(NCc1ccnc(N2CCN(c3ccc(F)cc3)CC2)c1)N1CCCCC1	none (no result: TrxR1 inh, Glioma ERSR ind, TrxR1 substrate, Anesthetic bind, IDH1 R132H inh)
O=C(NCc1ccco1)c1ccc2c(c1)C(=O)c1ccccc1-2	TrxR1 inh 20µM
c1ccc(-c2cc3n(c2)CCc2ccccc2-3)cc1	Glioma ERSR ind inconclusive, ALOX12 inh 6.31µM!
CCOC(=O)C1=C(NC(=S)NC(=O)c2ccccc2)c2ccccc2CC1C(C)C (centres undefined)	ALOX12 inh inconclusive
CC1=C(C(=O)Nc2ccccc2)C(c2ccc(C(C)C)cc2)NC(=O)N1 (centres undefined)	none (no result: TrxR1 inh, Glioma ERSR ind, TrxR1 substrate, Anesthetic bind, IDH1 R132H inh)
CC1=C(C(N)=O)C(c2cccs2)n2ncnc2N1 (centres undefined)	none
CC1(C)[C@H](Cc2cc(CCO)on2)C[C@@H]1NCc1ccccc1F	none (no result: TrxR1 inh, Glioma ERSR ind, TrxR1 substrate, Anesthetic bind, IDH1 R132H inh)
CCOc1cc(/C=C/C(=O)c2cccc(Cl)c2)cc(Cl)c1O	ALOX12 inh 5.6µM (no result: TrxR1 inh, Glioma ERSR ind, TrxR1 substrate, Anesthetic bind, IDH1 R132H inh)
CN(Cc1ccccc1)S(=O)(=O)c1ccc(NC(=S)NC(=O)C2CCCCC2)cc1	ALOX12 inh 17.8µM
Cc1sc(/N=C/c2cccc3ccccc23)c(C#N)c1C	none (no result: TrxR1 inh, Glioma ERSR ind, TrxR1 substrate, Anesthetic bind, IDH1 R132H inh)
CC(CCc1ccccc1)NC(=O)COC(=O)c1ccc2c(c1)NC(=O)CS2 (centres undefined)	none (no result: TrxR1 inh, Glioma ERSR ind, TrxR1 substrate, Anesthetic bind, IDH1 R132H inh)
Cn1ccc2cc3c(cc21)CCN3C(=O)Nc1cccnc1	TrxR1 inh inconclusive, ALOX12 inh 9.68µM! (no result: Anesthetic bind)
COc1ccc(CCNC(=O)/C=C/c2ccco2)cc1OC	TrxR1 inh 7.94µM, ALOX12 inh inconclusive
COc1cc(C2CC(=O)N3CN(c4ccc(C)cc4)CSC3=C2C#N)cc(Br)c1O (centres undefined)	ALOX12 inh 1.26µM (no result: TrxR1 inh, Glioma ERSR ind, TrxR1 substrate, Anesthetic bind, IDH1 R132H inh)
CC(=O)c1ccc(NC(=O)CN2CCN(c3ccccc3)CC2)cc1	ALOX12 inh 11.2µM
O=c1oc2ccc(Cl)cc2cc1-c1csc(Nc2ccccc2)n1	ALOX12 inh 20µM (no result: TrxR1 inh, Glioma ERSR ind, TrxR1 substrate, Anesthetic bind, IDH1 R132H inh)
COc1ccc(CCNC(=O)/C=C\c2ccccc2)cc1OC	none
O=C(Cc1cccc(C(F)(F)F)c1)Nc1ccccc1	none
Cc1ccc(N2C(=O)CC(N(O)C3CC(=O)N(c4ccc(C)cc4)C3=O)C2=O)cc1 (centres undefined)	TrxR1 inh inconclusive
O=C(NC(NNc1ccc([N+](=O)[O-])cc1)(C(F)(F)F)C(F)(F)F)c1ccc(F)cc1	TrxR1 inh 28.2µM, Anesthetic bind inconclusive, ALOX12 inh inconclusive
COc1ccc(C(=O)/C=C/c2cc(OC)c(O)c(OC)c2)c(F)c1	TrxR1 inh inconclusive, ALOX12 inh 45µM
COc1cc(/C=C2\N=C3CCCCCN3C2=O)ccc1O	TrxR1 inh 50.1µM, TrxR1 substrate inconclusive
Oc1ccccc1-c1cc(-c2ccco2)[nH]n1	Glioma ERSR ind inconclusive, Anesthetic bind inconclusive, ALOX12 inh 20µM
Cc1ccc(-n2ncc(Br)c(Br)c2=O)cc1	TrxR1 inh 10µM (no result: ALOX12 inh)
COc1ccc(NC(=O)c2cc(-c3ccccc3O)on2)cc1OC	ALOX12 inh 0.63µM (no result: TrxR1 inh, Glioma ERSR ind, TrxR1 substrate, Anesthetic bind, IDH1 R132H inh)
CC1=C(C(=O)Nc2ccccc2)C(c2ccc(Cl)cc2)n2c(s/c(=C/c3cccc(OCC(=O)O)c3)c2=O)=N1 (centres undefined)	Glioma ERSR ind inconclusive, ALOX12 inh 45µM
COc1ccc(N2C(=O)CCS2(=O)=O)cc1S(=O)(=O)N1CCC2(CC1)OCCO2	none (no result: TrxR1 inh, Glioma ERSR ind, TrxR1 substrate, Anesthetic bind, IDH1 R132H inh)
COC(=O)c1ccc(CSc2n[nH]c(=S)s2)o1	ALOX12 inh 15.8µM
COc1ccc(/C=C/C(=O)NCCc2ccc(S(N)(=O)=O)cc2)cc1	none
O=C(Nc1nc(-c2c[nH]c3ccccc23)cs1)C1CCC1	ALOX12 inh 50.1µM (no result: TrxR1 inh, Glioma ERSR ind, TrxR1 substrate, Anesthetic bind, IDH1 R132H inh)

High-throughput results from PubChem.
